Only some compounds are listed: those with a hit (about 7.1% of all), similar ones and a draw of the others.
LASV entry inh – blocks Lassa virus binding or cell entry; Lassa virus pseudotyped entry inhibition, cell-based qHTS; Potency, µM (highest dose often 49.2 µM), for the others: top-dose activity change, negative = inhibition, hits mostly inhibitors; 18,000 compounds, 4.1% hits
Marburg entry – Marburg virus entry inhibition. 18,000 compounds, 6.5% hits. Marburg virus pseudotype entry/binding inhibition, cell-based. Potency, µM (highest dose often 49.2 µM), inactives show top-dose activity change, negative = inhibition, hits mostly inhibitors
* marks the source's active call; other numbers are inactive results; ! = a repeat was not active; [ ] = dose if it differs, or a comment. Calls follow the shape of the full dose curve; tested in HEK293 cells. % is scaled to controls: 0 for no effect and ±100 for the full control effect; potency is read from the fitted curve at half-maximal effect.

For CCC1CN(CCNC(=O)C(C)(C)O)Cc2cc(OC)ccc2O1 (stereo unspecified) the results were LASV entry inh -9% and Marburg entry -19%.
Screening O=[N+]([O-])c1ccc(F)c([N+](=O)[O-])c1 returned LASV entry inh -16% and Marburg entry -4%.
`O=c1[nH]c2ccccc2n1CCCN1CCC(n2c(=O)[nH]c3cc(Cl)ccc32)CC1` gave LASV entry inh inconclusive and Marburg entry 13µM*!.
Screening CCCCN1CCC[C@@H]1CNC(=O)c1cc(C#N)c2ccccc2c1OC returned LASV entry inh inconclusive and Marburg entry 14µM*.
CO[C@H](c1ccccc1Br)[C@H](C)C=CCCO was read as LASV entry inh -13%[8.59 µM] and Marburg entry inconclusive.
For CCN(CC)CCO[C@H]1CC[C@@]2(C)C(=CC[C@@H]3[C@H]2CC[C@]2(C)C(=O)CC[C@H]32)C1 the results were LASV entry inh -23% and Marburg entry 13µM*.
NS(=O)(=O)c1ccc(N=Nc2c(O)[nH]c3ccc(C(=O)NCc4ccncc4)cc23)cc1 was read as Marburg entry 26%.
CC(C)C[C@H]1C(=O)N2CCC[C@H]2[C@]2(O)O[C@](NC(=O)[C@@H]3C[C@@H]4c5cccc6[nH]cc(c56)C[C@H]4N(C)C3)(C(C)C)C(=O)N12 was read as LASV entry inh -15% and Marburg entry inconclusive.
For CCC1CN(CC(=O)N(C)Cc2nc3ccccc3[nH]2)Cc2cc(OC)ccc2O1 (stereo unspecified) the results were LASV entry inh -2% and Marburg entry -13%.
`C=CCN=C1N[C@@H](c2ccccc2)[C@H](C(=O)OC)[C@@H](C)N1CC` gave LASV entry inh 5%[8.59 µM] and Marburg entry -25%[8.59 µM].
COc1ccc2c3c(c(=O)oc2c1)[C@H]1O[C@](CCCCN2C(=O)c4ccccc4C2=O)(Cc2cc(OC)c(OC)cc21)O3 was read as LASV entry inh 9%[8.59 µM] and Marburg entry inconclusive.
Screening O=C(NC(NC(=S)Nc1ccc(F)c([N+](=O)[O-])c1)C(Cl)(Cl)Cl)C(c1ccccc1)c1ccccc1 (stereo unspecified) returned LASV entry inh 11µM* and Marburg entry 11µM*.
For CCOC(=O)N1CCN(C(=O)c2ccc(-c3ccccc3OC)nc2N2CCC(N3CCCC(CO)C3)CC2)CC1 (stereo unspecified) the results were LASV entry inh 0% and Marburg entry -10%.
For NS(=O)(=O)c1ccc(N=Nc2c(O)[nH]c3ccc(C(=O)NCCc4cnc[nH]4)cc23)cc1 the results were LASV entry inh inconclusive and Marburg entry 29%.
COc1cccc2c1[C@H](C=Cc1ccccc1)[C@@H]([C@H](O)CN=[N+]=[N-])OC2 was read as LASV entry inh -18%[8.59 µM] and Marburg entry -5%[8.59 µM].
COC(=O)[C@H]1C(OC)[C@@H](OC(=O)c2cc(OC)c(OC)c(OC)c2)C[C@@H]2CN3CCc4c([nH]c5cc(OC)ccc45)[C@H]3C[C@H]21 (stereo partly specified) was read as LASV entry inh 1% and Marburg entry -6%.
Screening CN(C)CCOc1ccc(-c2cc(-c3ccc4c(c3)CCC4=NO)c(-c3ccncc3)o2)cc1 returned Marburg entry 2µM*.
Screening CCCCC#C[C@@H]1C=C[C@H](Oc2ccc(C(=O)OC)cc2)[C@@H](COC(=O)OCC)O1 returned LASV entry inh 6%[8.59 µM] and Marburg entry 16%[8.59 µM].
CC[C@H]1C[C@@H]2C[C@H]3c4[nH]c5ccc(OC)cc5c4CCN(C2)[C@@H]13 was read as LASV entry inh -11% and Marburg entry 28µM*.
`CCCCCC(=O)N1C[C@H](n2cc(COC(=O)c3ccccc3)nn2)[C@@H](O)C[C@H]1c1ccc(OC)cc1` gave LASV entry inh 11% and Marburg entry 9%.
Screening Cc1cccc2c(N3CCCC3)nc(CNS(=O)(=O)c3ccccc3F)nc12 returned LASV entry inh 5% and Marburg entry inconclusive.
For CN(C)CC(O)Cn1c2ccc(Br)cc2c2cc(Br)ccc21 (stereo unspecified) the results were LASV entry inh 22µM* and Marburg entry 7.9µM*.
For COC/C=C/C1=CC2=CC(=O)C(C)(OC(=O)c3cnc4ccccc4n3)C(=O)C2=CO1 (stereo unspecified) the results were LASV entry inh 5.6µM* and Marburg entry 14%.
`CCc1cc2c(nc1CC)CCN(CCC(C)=NOCC[C@@H]1C=C[C@H](OC(C)=O)[C@@H](COC(C)=O)O1)C2` gave LASV entry inh 10%[8.59 µM] and Marburg entry inconclusive.
Screening CC#CCN1C(=O)N(C)C(c2ccccc2)C(C(=O)OC)=C1C (stereo unspecified) returned LASV entry inh 10%[8.59 µM] and Marburg entry -4%[8.59 µM].
O=C(NC[C@@H]1CCCN2CCCC[C@H]12)c1cnn(-c2nccc(-c3cc4ccccc4o3)n2)c1C1CC1 was read as LASV entry inh inconclusive and Marburg entry 11µM*.
CC(=O)Oc1c(-c2ccccc2)oc2c(CC=C(C)C)c3c(c(OC(C)=O)c2c1=O)C=CC(C)(C)O3 was read as LASV entry inh 1% and Marburg entry 1%.
Screening CN(C)Cc1ccccc1 returned LASV entry inh -16% and Marburg entry 8%.
Screening CCCNC(=O)N1C2=NC(C(=O)OC)=C(C(=O)OC)[C@@H]3Nc4ccccc4[C@]23C[C@H]1C(=O)OC returned LASV entry inh 31%[8.59 µM] and Marburg entry 3%[8.59 µM].
C#CCCCON=C1C[C@@H](O)[C@H](O)[C@H]2[C@@H]3C(=O)N(c4ccc(F)cc4F)C(=O)[C@@H]3CC[C@@H]12 was read as LASV entry inh 17%[8.59 µM] and Marburg entry -8%[8.59 µM].
Cc1cc2c(nc1C)CCCCN2C[C@H](C)ON=C[C@@H](C)[C@H](OCc1ccccc1)C(C)C was read as LASV entry inh -19%[8.59 µM] and Marburg entry inconclusive.
For N#CC(C#N)=C(N)/C(C#N)=C/c1cc(O)c(O)c(O)c1 the results were LASV entry inh -4% and Marburg entry -11%.
Screening COc1ccc2c(c1)[nH]c1c(C)nccc12 returned LASV entry inh 4% and Marburg entry 22µM*.
C[C@@H]1CNCCN1S(=O)(=O)c1cccc2cnccc12 was read as LASV entry inh 5% and Marburg entry -25%.
Screening CCN1C(=O)[C@@H]2[C@H]3[C@H](O)[C@H](O)CC(=NO[C@@H](C)c4cc(-c5c(C)cc(C)cc5C)no4)[C@@H]3CC[C@H]2C1=O returned LASV entry inh -2%[8.59 µM] and Marburg entry -13%[8.59 µM].
`COc1cccc([C@@H]2Oc3ccc(Br)cc3C(=O)[C@@H]2OC(=O)Nc2ccc(OC(F)F)cc2)c1` gave LASV entry inh 110%[8.59 µM] and Marburg entry 39%[8.59 µM].
For Cn1cnc([N+](=O)[O-])c1Sc1ncnc2nc[nH]c12 the results were LASV entry inh inconclusive and Marburg entry 10µM*!.
For CCCN(CCC)C1CCc2cccc(O)c2C1 (stereo unspecified) the results were LASV entry inh 32µM* and Marburg entry 22µM*.
`CC1(C)N=C(N)N=C(N)N1c1ccc(Cl)cc1` gave LASV entry inh 11µM* and Marburg entry 7.1µM*.
`Cc1ccc(-c2c(C)cc3oc(=O)cc(-c4ccccc4)c3c2C)cc1` gave LASV entry inh inconclusive and Marburg entry -17%.
S=c1nc[nH]c2nc[nH]c12 was read as LASV entry inh 14µM* and Marburg entry 13µM*.
N[C@@H](Cc1ccc(O)cc1)C(=O)O was read as LASV entry inh -8% and Marburg entry 11%.
For CC(C)CN(C[C@@H](O)[C@H](Cc1ccccc1)NC(=O)O[C@@H]1CCOC1)S(=O)(=O)c1ccc(N)cc1 the results were LASV entry inh -8% and Marburg entry -13%.
For Oc1ccc2c3c1O[C@H]1[C@@H](O)CC[C@@]4(O)[C@@H](C2)N(CC2CCC2)CC[C@]314 the results were LASV entry inh 0% and Marburg entry inconclusive.
`CC(=O)OC[C@H]1O[C@H](CC=NOC[C@@H](O)COCc2ccco2)C=C[C@H]1OC(C)=O` gave LASV entry inh -4%[8.59 µM] and Marburg entry 1%[8.59 µM].
COc1ccc2cc3[n+](cc2c1OC)CCc1cc2c(cc1-3)OCO2 was read as LASV entry inh 11µM*! and Marburg entry 10µM*!.
For CC(C)[C@@]1(NC(=O)[C@@H]2C[C@H]3c4cccc5[nH]cc(c45)C[C@@H]3N(C)C2)O[C@@]2(O)[C@H]3CCCN3C(=O)[C@H](Cc3ccccc3)N2C1=O the results were LASV entry inh -17% and Marburg entry 22µM*!.

Compound activity (PubChem)
